According to PubChem BioAssay (NCI):
Compounds without any hit were thinned out: in the full panel of roughly 83,000, 20% have a hit.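 How to read the values: 0–100, growth inhibition (40 = 60% inhibited); 0, no net growth; -100 to 0, cell death (-40 = 40% of starting cells died; -100 = all dead).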 Values without a mark were called inactive. Active and inactive are the calls of the source. Rule for the calls: active = growth percent below 10; inactive = the rest.

system: SK-OV-3 ovarian; assay: NCI-60 one-dose screen, 48 h (100 = growth as untreated, 0 = no growth, -100 = all killed); settings: 10 µM unless noted

Row | SMILES | growth
1 | C#C[C@]1(O)CC[C@H]2[C@@H]3CC=C4c5sc(Nc6cccc(C)n6)nc5CC[C@]4(C)[C@H]3CC[C@@]21C | -7.51% (active)
2 | Clc1ccc(-c2csc(N/N=C/c3nc4ccccc4n3C3CC3)n2)cc1 | 108%
3 | CCn1c2ccc(/C=N/NS(=O)(=O)CCN(C)C)cc2c2cc(/C=N/NS(=O)(=O)CCN(C)C)ccc21 | 104%
4 | COc1ccc(-c2nnc(/N=C3/C(=O)Nc4ccc(Br)cc43)o2)cc1 | 108%
5 | O=C(N/N=C\c1ccc(Cl)cc1)c1ccc2nc(-c3ccc(Br)cc3)[nH]c2c1 | 79.1%
6 | O=C1CSC(=O)N1Cc1cc2ccccc2nc1Cl | 110%
7 | CCCCSc1nnc(-c2ccc(-c3ccc(Cl)cc3)nc2C)o1 | 111%
8 | COc1ccc(/C=N\NC(=O)c2ccc3nc(-c4ccc(Br)cc4)[nH]c3c2)cc1 | 62.8%
9 | NS(=O)(=O)c1ccc(Nc2nc(N/N=C/c3ccc([N+](=O)[O-])cc3)nc(Nc3ccccc3)n2)cc1 | 67.8%
10 | COc1cc(NC2=C(Cl)C(=O)c3nc(C)ccc3C2=O)cc(OC)c1 | 93.8%
11 | O=C(c1ccc(O)cc1)[C@@H]1[C@@H]2CCCN2[C@@]2(C(=O)N(C(=O)c3ccc(F)cc3)c3ccccc32)[C@H]1c1ccc(F)cc1 | 104%
12 | COc1ccc(S(=O)(=O)n2cc(C=O)c3ccccc32)c(OC)c1 | 97.4%
13 | C#C[C@]1(O)CC[C@H]2[C@@H]3CC=C4c5sc(Nc6cc(Cl)ccn6)nc5CC[C@]4(C)[C@H]3CC[C@@]21C | -1.88% (active)
14 | N#C/C(=C\c1ccc2ccccc2c1)C(=O)Nc1sc2c(c1C#N)CCC2 | 99.8%
15 | CN1CCN(Cc2ccc(NC(=O)c3cncc(C#Cc4cnc5ccc(O[C@H]6CCOC6)nn45)c3)cc2C(F)(F)F)CC1 | -26% (active)
16 | C/C=C/C=C1\C[C@H]2CO[C@H](O2)C1=O | 103%
17 | C#CCOc1ccc(/C=N/Nc2nc(-c3cc(Cl)ccc3Cl)cs2)cc1 | 97.9%

Row | SMILES | growth
18 | COc1ccc(-c2nc(SCC(C)C)nc(N/N=C\c3cccc([N+](=O)[O-])c3)c2C#N)cc1 | 74%
19 | CNC(=O)c1cc(Oc2ccc3nc(NC(=O)c4ccc(CN5CCN(C)CC5)c(C(F)(F)F)c4)sc3c2)ccn1 | 87.1%
20 | C#C[C@]1(O)CC[C@H]2[C@@H]3CC=C4c5sc(Nc6ccc(OC)nc6)nc5CC[C@]4(C)[C@H]3CC[C@@]21C | 44.4%
21 | O=C1Nc2ccc(Br)cc2/C1=N\c1nnc(-c2ccc(Cl)cc2)o1 | 73.3%
22 | CC(C)c1nn(-c2ccccc2)c(N2CCCCC2)c1/C=N/NC(N)=S | 106%
23 | COc1cc(/C=C/C(=O)c2ccc(N3CCN(C)CC3)cc2)ccc1F | 99.3%
24 | CC1CCN(S(=O)(=O)c2ncsc2-c2ccccc2)CC1 | 95%
25 | C#C[C@]1(O)CC[C@H]2[C@@H]3CC=C4c5sc(Nc6ccncc6)nc5CC[C@]4(C)[C@H]3CC[C@@]21C | -38.1% (active)
26 | C#CCOc1ccc(/C=N/Nc2nc(-c3cc4cc(Br)cc(Br)c4oc3=O)cs2)cc1 | 104%
27 | O=C1c2c(c3c4cccnc4[nH]c3c3ccc4ccccc4c23)C(=O)N1CCN1CCCCC1 | 62.9%
28 | NS(=O)(=O)Oc1ccc2nc(Nc3ccc(F)c(F)c3)ccc2c1 | 111%
29 | Cc1ccc(-c2csc(N/N=C/c3nc4ccccc4n3C3CC3)n2)cc1 | 120%
30 | O=C1c2c(c3c4cc(Br)ccc4[nH]c3c3ccc4ccccc4c23)C(=O)N1CCN1CCCCC1 | 57%
31 | Cc1cnc2nc(NN)[nH]n12 | 102%
32 | O=C(NCCCCCCNC(=O)c1c2c(nc3ccccc13)-c1cccnc1SC2)c1c2c(nc3ccccc13)-c1cccnc1SC2 | 85.7%
33 | C#C[C@]1(O)CC[C@H]2[C@@H]3CC=C4c5sc(Nc6cccc(Cl)n6)nc5CC[C@]4(C)[C@H]3CC[C@@]21C | -13.7% (active)

system: IGROV1 ovarian; assay: as above; settings: 10 µM unless noted

Row | SMILES | growth
34 | C#C[C@]1(O)CC[C@H]2[C@@H]3CC=C4c5sc(Nc6cccc(C)n6)nc5CC[C@]4(C)[C@H]3CC[C@@]21C | 45.5%
35 | Clc1ccc(-c2csc(N/N=C/c3nc4ccccc4n3C3CC3)n2)cc1 | 111%
36 | O=C(NNc1nc2cc(F)c(F)cc2n2cccc12)c1ccncn1 | 15.7%
37 | CCn1c2ccc(/C=N/NS(=O)(=O)CCN(C)C)cc2c2cc(/C=N/NS(=O)(=O)CCN(C)C)ccc21 | 77.7%
38 | COc1ccc(-c2nnc(/N=C3/C(=O)Nc4ccc(Br)cc43)o2)cc1 | 91.9%
39 | O=C(CCCCCCN1CC(=O)N2[C@@H](c3ccc(Cl)c(F)c3)c3[nH]c4ccccc4c3C[C@H]2C1=O)NO | 64.5%
40 | O=C(N/N=C\c1ccc(Cl)cc1)c1ccc2nc(-c3ccc(Br)cc3)[nH]c2c1 | -43.6% (active)
41 | O=C1CSC(=O)N1Cc1cc2ccccc2nc1Cl | 99.9%
42 | CCCCSc1nnc(-c2ccc(-c3ccc(Cl)cc3)nc2C)o1 | 99.1%
43 | COc1ccc(/C=N\NC(=O)c2ccc3nc(-c4ccc(Br)cc4)[nH]c3c2)cc1 | 20%
44 | NS(=O)(=O)c1ccc(Nc2nc(N/N=C/c3ccc([N+](=O)[O-])cc3)nc(Nc3ccccc3)n2)cc1 | 52.1%
45 | COc1cc(NC2=C(Cl)C(=O)c3nc(C)ccc3C2=O)cc(OC)c1 | -23.1% (active)
46 | Cc1ccc(/C=C/CC(=O)Nc2ccc(C(=O)Nc3ccc(F)cc3N)cc2)cn1 | 65.5%
47 | O=C(c1ccc(O)cc1)[C@@H]1[C@@H]2CCCN2[C@@]2(C(=O)N(C(=O)c3ccc(F)cc3)c3ccccc32)[C@H]1c1ccc(F)cc1 | 63.1%
48 | COc1ccc(S(=O)(=O)n2cc(C=O)c3ccccc32)c(OC)c1 | 86.6%
49 | C#C[C@]1(O)CC[C@H]2[C@@H]3CC=C4c5sc(Nc6cc(Cl)ccn6)nc5CC[C@]4(C)[C@H]3CC[C@@]21C | 40.1%
50 | N#C/C(=C\c1ccc2ccccc2c1)C(=O)Nc1sc2c(c1C#N)CCC2 | 107%
51 | CN1CCN(Cc2ccc(NC(=O)c3cncc(C#Cc4cnc5ccc(O[C@H]6CCOC6)nn45)c3)cc2C(F)(F)F)CC1 | -57.6% (active)
52 | C/C=C/C=C1\C[C@H]2CO[C@H](O2)C1=O | 97.7%
53 | O=C(NNc1nc2cc(F)cc(F)c2n2cccc12)c1ncccn1 | 14%

Row | SMILES | growth
54 | C#CCOc1ccc(/C=N/Nc2nc(-c3cc(Cl)ccc3Cl)cs2)cc1 | 64.4%
55 | COc1ccc(-c2nc(SCC(C)C)nc(N/N=C\c3cccc([N+](=O)[O-])c3)c2C#N)cc1 | 31.4%
56 | CNC(=O)c1cc(Oc2ccc3nc(NC(=O)c4ccc(CN5CCN(C)CC5)c(C(F)(F)F)c4)sc3c2)ccn1 | 80.1%
57 | C#C[C@]1(O)CC[C@H]2[C@@H]3CC=C4c5sc(Nc6ccc(OC)nc6)nc5CC[C@]4(C)[C@H]3CC[C@@]21C | 29.7%
58 | O=C1Nc2ccc(Br)cc2/C1=N\c1nnc(-c2ccc(Cl)cc2)o1 | 55.3%
59 | CC(C)c1nn(-c2ccccc2)c(N2CCCCC2)c1/C=N/NC(N)=S | 83.9%
60 | COc1cc(/C=C/C(=O)c2ccc(N3CCN(C)CC3)cc2)ccc1F | 56.6%
61 | CC1CCN(S(=O)(=O)c2ncsc2-c2ccccc2)CC1 | 94.2%
62 | O=C1[C@@H]2Cc3c([nH]c4ccccc34)[C@H](c3c(Cl)cccc3Cl)N2C(=O)CN1C1CCN(Cc2ccccc2)CC1 | 24.6%
63 | C#C[C@]1(O)CC[C@H]2[C@@H]3CC=C4c5sc(Nc6ccncc6)nc5CC[C@]4(C)[C@H]3CC[C@@]21C | 24.4%
64 | C#CCOc1ccc(/C=N/Nc2nc(-c3cc4cc(Br)cc(Br)c4oc3=O)cs2)cc1 | 98.9%
65 | O=C1c2c(c3c4cccnc4[nH]c3c3ccc4ccccc4c23)C(=O)N1CCN1CCCCC1 | 42.8%
66 | NS(=O)(=O)Oc1ccc2nc(Nc3ccc(F)c(F)c3)ccc2c1 | 94.4%
67 | Cc1ccc(-c2csc(N/N=C/c3nc4ccccc4n3C3CC3)n2)cc1 | 57.8%
68 | O=C1c2c(c3c4cc(Br)ccc4[nH]c3c3ccc4ccccc4c23)C(=O)N1CCN1CCCCC1 | 59.8%
69 | Cc1cnc2nc(NN)[nH]n12 | 97.6%
70 | O=C(NCCCCCCNC(=O)c1c2c(nc3ccccc13)-c1cccnc1SC2)c1c2c(nc3ccccc13)-c1cccnc1SC2 | 43.7%
71 | COc1cc(/C=N/n2cnc3oc(-c4ccccc4)cc3c2=N)cc(CN2CCCC2)c1O | -62.8% (active)
72 | C#C[C@]1(O)CC[C@H]2[C@@H]3CC=C4c5sc(Nc6cccc(Cl)n6)nc5CC[C@]4(C)[C@H]3CC[C@@]21C | 35.6%
